TROY NFkB inh – inhibitors of TROY-dependent NF-kB signaling | AID 1347056 | Q293 LMP1-TROYcd NF-kB luciferase reporter, 4 h | 0.98% of 360,000 active | inhibition, % at 10 µM;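 active = compounds whose plate-normalised and pattern-corrected inhibition of the luciferase reporter signal at the single screening dose is 50% or more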
LGR2 inh – inhibitors of bursicon-induced Drosophila LGR2 receptor cAMP signaling. inhibition, % at 9.99 µM. HEK293 LGR2, CRE-luciferase, bursicon-stimulated, 4 h. 0.35% of 380,000 active;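 active = drop in luminescence signal, shown as inhibition above about 50% in the replicate tests, limit read from the data, passing the limit was not always enough; inconclusive = probably only some replicates passing the limit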;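 also: agonist challenge used bursicon conditioned medium at about half maximal strength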
TWEAK-Fn14 inh – inhibitors of TWEAK-Fn14 interaction signaling. 2% of 360,000 active. inhibition, % at 10 µM. TWEAK-stimulated Fn14 reporter cells, luciferase luminescence, 8 h. AID 1159606; in the data active = inhibition above about 50%
HSP90 inh – blocks HSP90-mediated luciferase refolding in reticulocyte lysate | Rabbit reticulocyte lysate, luciferase refolding luminescence, 3 h | inhibition, % at 5.6 µM | 0.91% of 290,000 active;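 active = inhibition above the screen-wide mean plus 3 SD, computed separately per campaign, cut at about 16% in these data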;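 also: 0% = DMSO wells and 100% = 60 µM geldanamycin wells; inhibitors lower the luminescence because luciferase stays unfolded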
aDG glyco up – alpha-DG glycosylation activation | Pro5-aDG cells, alpha-DG glycosylation AlphaScreen (IIH6); 0% Pro5, 100% B10-LARGE cell signal | 0.22% of 360,000 active | activation, % at 10 µM | AID 624168;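 active = activation of at least 8% versus controls, or a plate z-score of at least 8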;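 also: Pro5 are CHO cells carrying HIG-tagged alpha-DG that lacks glycosylation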
LMP1 NFkB inh – Epstein-Barr LMP1 NF-kappaB reporter inhibition | LMP1-induced NF-kappaB luciferase reporter cells, luminescence | inhibition, % at 12.5 µM | 0.69% of 350,000 active | AID 504558; in the data active = inhibition above about 41%; inconclusive = no clear call, values can overlap the other calls;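 also: 0% = neutral control wells and 100% = reference inhibitor control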
HSP90 inh confirm – confirmation of HSP90 inhibitors; shares compounds with HSP90 inh; rabbit reticulocyte lysate, luciferase refolding luminescence, 3 h; inhibition, % at 5.9 µM; 64% of 2,300 active; in the data active = inhibition above about 18%;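 also: 0% = vehicle wells and 100% = reference inhibitor wells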
FLuc counter – blocks native firefly luciferase in HSP90 counter-screen; shares compounds with HSP90 inh; purified native firefly luciferase, luminescence; inhibition, % at 5.9 µM; 48% of 2,300 active; AID 1847;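 active = inhibition above the mean inhibition of all tested sample wells plus 3 SD, cut at about 10% in these data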;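 also: 0% = DMSO with luciferase and 100% = wells lacking luciferase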
Target sequence (P08659 whole entry, looked up): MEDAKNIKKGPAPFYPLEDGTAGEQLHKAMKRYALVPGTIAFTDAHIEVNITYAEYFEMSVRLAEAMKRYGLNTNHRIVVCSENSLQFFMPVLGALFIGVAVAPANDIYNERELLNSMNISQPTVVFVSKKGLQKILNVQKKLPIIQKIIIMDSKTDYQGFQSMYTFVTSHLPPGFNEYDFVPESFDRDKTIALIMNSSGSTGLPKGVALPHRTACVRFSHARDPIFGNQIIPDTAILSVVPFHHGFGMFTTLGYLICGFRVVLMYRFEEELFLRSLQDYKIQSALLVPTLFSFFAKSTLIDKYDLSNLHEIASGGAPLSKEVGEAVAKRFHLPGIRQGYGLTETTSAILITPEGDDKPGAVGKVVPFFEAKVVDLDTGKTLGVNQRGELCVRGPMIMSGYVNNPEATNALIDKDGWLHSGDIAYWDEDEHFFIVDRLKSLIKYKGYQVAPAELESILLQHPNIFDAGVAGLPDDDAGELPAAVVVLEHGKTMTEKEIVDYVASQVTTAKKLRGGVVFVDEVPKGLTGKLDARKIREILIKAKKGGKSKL
* marks the source's active call; other numbers are inactive results; ? = inconclusive; · = no result shown. Only some compounds are listed: those with a hit (about 2.6% of all), similar ones and a draw of the others.

SMILES	TROY NFkB inh	LGR2 inh	TWEAK-Fn14 inh	HSP90 inh	aDG glyco up	LMP1 NFkB inh	HSP90 inh confirm	FLuc counter
O=C(NCc1ccccc1)C(=O)Nc1cccc(C(=O)O)c1	-27	84*	9	42*	0	67*	71*	73*
COc1ccccc1N1CCN(C2CCCN(C(=O)c3ccnc4ccc(C)cc34)C2)CC1 (configuration not stated)	0	-12	8	0	0	3	·	·
O=C(NCc1cccs1)C1CCCCC1	-12	·	5	26*	0	-18	-3	-7
CCOc1ccc(C2=C(C=C(C#N)C#N)C(c3ccccc3)c3ccccc3O2)cc1 (configuration not stated)	29	15	34	5	0	-6	·	·
Cn1cccc1C(=O)NCCc1ccccc1	-10	16	56*	19*	0	8	39*	26*
O=C(c1cc(F)c(F)cc1Cl)N1CCN(CCc2ccccc2)CC1	-7	5	-13	38*	0	-3	-1	-6
Clc1ncccc1-c1nnn(-c2ccccc2)n1	-29	-3	20	21*	0	-14	17*	3
OCCc1ccccc1	·	-17	·	·	·	·	·	·
COc1cc(OC)c(NC2=CC(=O)C(=O)c3ccccc32)cc1Cl	-4	-13	18	44*	1	4	34*	-6
Cc1nn(CC(=O)NC(C)c2ccccc2)c(C)c1[N+](=O)[O-] (configuration not stated)	6	16	1	-3	0	0	·	·
O=C1CN(C(=O)CNCc2ccc(Cl)cc2)c2ccccc2N1	4	-3	-1	25*	0	-1	-13	-11
CN(C)S(=O)(=O)c1ccc(NC(=O)c2ccncc2)cc1	-2	·	-3	42*	0	-1	-4	-8
C/C(=N\Nc1ccc(Cl)c(C(=O)O)c1)c1cccs1	-2	-21	-4	-2	0	-14	·	·
CC(NC(=O)COc1cccnc1[N+](=O)[O-])c1ccc(F)cc1 (configuration not stated)	-10	12	-10	30*	0	-1	3	-6
O=C(C[C@@H]1CC[C@@H]2[C@H](COC[C@H](O)CN2Cc2cccc(C(F)(F)F)c2)O1)NCc1ccncc1	·	3	·	·	·	·	·	·
Cc1ccc(-c2ccc(/C=N/NC(=O)c3ccccc3O)o2)cc1	·	·	·	22*	·	·	-3	-11
O=C(O)c1cc(N/N=C/C=C/c2ccccc2)ccc1Cl	-45	-129	-17	27*	0	-54	37*	-8
CCC(=O)Nc1ccc2c(c1)C(=O)N(C)C[C@@H](OC)[C@@H](C)CN(CCC(F)(F)F)[C@@H](C)CO2	·	-10	·	·	·	·	·	·
Cc1cc(C(=O)Nc2cccc3c2O[C@H](CN(C)S(C)(=O)=O)[C@@H](C)CN([C@H](C)CO)C3=O)n(C)n1	·	-19	·	·	·	·	·	·
CC(C)c1ccc(NC(=S)Nc2cccc3ccccc23)cc1	70*	16	53*	21*	0	-3	19*	-21
C[C@H]1CCCCO[C@@H](CN(C)C(=O)c2ccncc2)[C@@H](C)CN([C@@H](C)CO)C(=O)c2cc(NS(=O)(=O)c3cn(C)cn3)ccc2O1	·	15	·	·	·	·	·	·
Cc1noc(C)c1S(=O)(=O)Nc1ccc2c(c1)C(=O)N([C@H](C)CO)C[C@H](C)[C@H](CN(C)Cc1ccc3c(c1)OCO3)OCCCC[C@H](C)O2	·	17	·	·	·	·	·	·
O=C(CSc1nnc(NC2CCCCC2)s1)Nc1ccc2c(c1)C(=O)c1ccccc1C2=O	-33	-58	19	-2	0	-37	·	·
COC(=O)C1CCN(C(=O)c2ccc3nc(-c4cccc(OC)c4)oc3c2)CC1	-59	-36	-55	51*	0	-34	63*	-10
Cc1ccc(-c2ccc(C3[C@@H]4CN(S(=O)(=O)c5ccc(C)cc5)C[C@H]3N4)cc2)cc1 (some centres not stated)	·	0	·	·	·	·	·	·
SMILES	TROY NFkB inh	LGR2 inh	TWEAK-Fn14 inh	HSP90 inh	aDG glyco up	LMP1 NFkB inh	HSP90 inh confirm	FLuc counter
CCc1nnc(NC(=O)CSc2nc(C)c3c(c2C#N)CCCC3)s1	65*	23	58*	21*	0	0	7	0
Cc1cc(Br)ccc1NC(=O)C1CCN(C(=O)c2ccco2)CC1	1	4	2	75*	0	-11	-9	-11
CN(C)c1ccc(C(=O)Nc2nc3c(s2)CCCC3)cc1	23	?	72*	27*	1	-19	59*	58*
CCc1nc(N2[C@H](C#N)[C@H](c3ccccc3-c3ccccc3F)[C@@H]2CO)sc1C	·	28	·	·	·	·	·	·
COc1ccc(Nc2nc(-c3sc(N)nc3C)cs2)cc1	-31	·	-14	30*	0	-18	-4	-21
CCc1nc2c(c(=O)[nH]1)C1(CCCC1)Cc1ccccc1-2	0	·	18	4	0	-12	·	·
C[C@@H]1CCCCO[C@@H](CN(C)CC2CCCCC2)[C@H](C)CN([C@H](C)CO)C(=O)c2cc(NS(=O)(=O)c3cn(C)cn3)ccc2O1	·	10	·	·	·	·	·	·
CCOc1ccc2nc(N/C(N)=N/C(=S)Nc3ccc(OC)cc3)nc(C)c2c1	-9	-14	-11	0	7	-1	·	·
Cc1ccc(C)c(OCC(=O)O/N=C(\N)c2ccccn2)c1	-63	·	-22	-2	0	-45	·	·
CCC(=O)N1C[C@@H](C)[C@H](OC)CN(C)C(=O)c2cc(NC(=O)CC(F)(F)F)ccc2OC[C@@H]1C	·	-2	·	·	·	·	·	·
COc1ccccc1NC(=O)N1CC(=O)N2[C@H](CO)[C@H](c3ccc(C#Cc4ccccc4)cc3)[C@@H]2C1	·	-1	·	·	·	·	·	·
C(=N\Nc1ccc2ccccc2n1)/c1ccc2c(c1)OCCO2	88*	88*	101*	68*	0	61*	93*	92*
CN(C)c1ccc(C(=S)NCc2ccco2)cc1	-27	·	63*	57*	0	-5	65*	38*
C/C(=N/NC(=O)c1ccccn1)c1ccc(O)cc1	-7	-12	12	20*	0	-11	6	-14
O=C(Nc1nc2ccccc2[nH]1)NC1CCCCC1	22	-17	49	23*	0	4	24*	6
O=C(Nc1nc2ccc(Br)cc2s1)c1ccco1	-28	42	46	3	0	-12	·	·
CCOC(=O)Cn1nc(C)n(-c2ccc(C(C)(C)C)cc2)c1=O	2	·	3	17*	0	-7	3	-4
CCC(=O)Nc1ccc2c(c1)C(=O)N(C)[C@H]1CC[C@@H](CC(=O)NCc3ccccc3Cl)O[C@@H]1CO2	·	5	·	·	·	·	·	·
COc1ccc(Cl)cc1Nc1nc(-c2sc(NC(=O)c3ccccc3)nc2C)cs1	·	·	·	40*	·	·	24*	-3
Cc1cccc(Nc2nc(-c3ccc4c(c3)OCCO4)cs2)c1	66*	·	70*	47*	0	-57	-2	-27
COc1ccc(C(=O)Nn2c(SCC(=O)NCc3ccccc3)nc3ccccc3c2=O)cc1	78*	·	85*	68*	0	24	50*	49*

Assay outcomes deposited in PubChem BioAssay by several laboratories.
